From PubChem BioAssay
A selection: hits, their analogues and other compounds. The true share with any hit is near 6.7%.
SW480 rereplic: DNA re-replication induction in SW480 cells | AID 624297 | Potency, µM (doses to about 46.1 µM), actives largely listed as activators | SW480 DNA re-replication, Hoechst DNA content imaging, 48 h | hit rate 1.8% among 340,000; note: nearly all actives have a fitted effect of over 55% in size
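Readout is total intensity of Hoechst-stained nuclei, excited at 405 nm and collected at 500-530 nm. Compound treatment lasted 48 hr at 37 C in 5% CO2 before staining.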
KB-V1 cytotox: KB-V1 MDR subline cytotoxicity; KB-V1 MDR cells viability, CellTiter-Glo, 72 h; Potency, µM (highest dose often 46.1 µM), most hits filed as cytotoxic; hit rate 3.4% among 400,000; note: nearly all actives have a fitted effect of over 60% in size
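Luminescent ATP read-out (CellTiter-Glo, 10 min) measures survival of drug-selected KB-V1 MDR cells after 72 h, 37 degrees C compound exposure. Medium: phenol-red-free DMEM, 10% FBS. Values from fitted concentration-response curves.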
PINK1 expr mod: modulators of PINK1 expression; AID 624263; hit rate 0.2% among 410,000; Potency, µM (doses to about 76.6 µM), most hits filed as activators; PINK1 immunofluorescence, high-content cytometry, 24 h; active = well fitted activation curve with a large enough effect; inconclusive = small, poorly fitted or top-dose-only effect; cell line not stated here; note: nearly all actives have a fitted effect of over 65% in size
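Stable cell line treated 24 h with compounds at 5 concentrations (CCCP controls), then fixed and immunostained for PINK1 plus nuclear and cell stains; PINK1 immunofluorescence quantified by laser-scanning microplate cytometry.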
MCF10A rereplic: induces DNA re-replication in MCF 10a normal breast cells; MCF 10A DNA re-replication, Hoechst nuclear intensity, 48 h; Potency, µM (top dose mostly 46.1 µM), actives largely listed as activators; hit rate 2.9% among 350,000; AID 624296; note: nearly all actives have a fitted effect of over 50% in size
KB-3-1 cytotox: KB-3-1 parental cell cytotoxicity; KB-3-1 viability, CellTiter-Glo ATP luminescence, 72 h; Potency, µM (titrated, usually from 46.1 µM), hits mostly cytotoxic; hit rate 1.4% among 400,000; AID 1347075; note: nearly all actives have a fitted effect of over 60% in size
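KB-3-1 parental drug-naive adenocarcinoma cells in DMEM/10% FBS, incubated 72 h at 37 C with pin-transferred compounds across a concentration series. Viability by CellTiter-Glo luminescence; concentration-response curves fitted after normalization.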
Large screens that a line does not name were inactive; ! = repeats disagree. Unless noted, calls come from the whole dose curve; as a rule, active = well fitted curve in the direction sought with a large enough effect; inconclusive = small, poorly fitted or top-dose-only effect, or another doubt; inactive = no such curve, though single readings can be large; an effect the other way counts as inactive or inconclusive.

COCCN1C=C(C(=O)OC)C(c2ccc(OC)c(OC)c2)C(C(=O)OC)=C1	none
O=C(CCN1CCOCC1)c1ccc(Br)cc1	SW480 rereplic inconclusive, MCF10A rereplic 9.2µM
COc1ccc(/C=C2\SC(N)=NC2=O)cc1	KB-V1 cytotox inconclusive
Cc1ccc(F)cc1CNC(=O)c1cc(COc2ccc3ncccc3c2)on1	none
CCOc1ccccc1NC(=O)c1c(NC(=O)COc2ccccc2)sc2c1CCCCC2	KB-V1 cytotox inconclusive, KB-3-1 cytotox 4.61µM (no result: SW480 rereplic, MCF10A rereplic)
CCCCCCCCN1C(=O)[C@H](CC(=O)NCCCCc2ccccc2)C[C@@]2(C(=O)OC)CC(C)(C)CC=C12	KB-V1 cytotox inconclusive (no result: SW480 rereplic, PINK1 expr mod, MCF10A rereplic)
COc1cc(C(=O)OCc2csc(CC(=O)Nc3ccccc3C)n2)ccc1OCC(C)C	none
COc1ccc(Cn2c(=O)c3oc4ccccc4c3n(Cc3ccc(F)cc3)c2=O)cc1	none (no result: SW480 rereplic, KB-V1 cytotox, MCF10A rereplic, KB-3-1 cytotox)
Cc1ccn2c(Nc3ccc4c(c3)OCO4)c(-c3ccccn3)nc2c1	PINK1 expr mod 40µM, KB-3-1 cytotox inconclusive
Nc1[nH]c(C(=O)c2ccccc2)c(-c2ccc([N+](=O)[O-])cc2)c1C(=O)NCCc1c[nH]c2ccccc12	KB-V1 cytotox 23.1µM, KB-3-1 cytotox inconclusive (no result: SW480 rereplic, MCF10A rereplic)
O=C(Nc1ccc(Cc2ccncc2)cc1)c1cccc([N+](=O)[O-])c1	KB-V1 cytotox inconclusive
COc1ccc(CC(=O)Cc2ccc(OC)c(OC)c2)cc1OC	none (no result: SW480 rereplic, MCF10A rereplic)
COc1ccc(Cl)cc1Cn1c(C)c(C(=O)NCc2cccc(Cl)c2)sc1=O	KB-V1 cytotox 14.6µM (no result: SW480 rereplic, MCF10A rereplic)
COc1ccc(NC(=O)N2CCCC(c3nc(-c4ccc(C(C)C)cc4)no3)C2)cc1 (stereo not drawn)	KB-V1 cytotox 8.2µM, MCF10A rereplic inconclusive, KB-3-1 cytotox inconclusive
COc1cccc(NC(=O)CN(C)C(=O)c2cccnc2Sc2ccc(C)c(C)c2)c1	KB-V1 cytotox inconclusive
CCCCCCCCCCCCCCCC[n+]1ccc(C)c2ccccc21	KB-V1 cytotox 13µM, KB-3-1 cytotox 3.7µM (no result: SW480 rereplic, PINK1 expr mod, MCF10A rereplic)
CCC(C)(C)n1nnnc1CN(Cc1cc2cc(OC)ccc2[nH]c1=O)C1CCCC1	SW480 rereplic inconclusive, KB-V1 cytotox 18µM, MCF10A rereplic 5.8µM (no result: PINK1 expr mod)
Cn1c(=O)c(-c2ccc(F)cc2)nc2cncnc21	none (no result: SW480 rereplic, KB-V1 cytotox, MCF10A rereplic, KB-3-1 cytotox)
COc1ccc(OC)c(NC(=O)C2CCN(Cc3cnn(-c4ccccc4)c3-n3cccc3)CC2)c1	SW480 rereplic inconclusive, KB-V1 cytotox 8.2µM
Cc1cc(C(=O)N2CCOc3ccc(CN4CCC(Oc5cccnc5)CC4)cc3C2)c(C)o1	none (no result: SW480 rereplic, KB-V1 cytotox, MCF10A rereplic, KB-3-1 cytotox)
Clc1ccc(CCNC(c2cccc(Cl)c2)c2nnc(-c3ccccc3)o2)cc1 (stereo not drawn)	none (no result: SW480 rereplic, MCF10A rereplic)
CN1CCN(CCCNC(=O)c2ccc3c(=O)n(CCc4ccccc4)c(=O)[nH]c3c2)CC1	SW480 rereplic 1.64µM
COc1ccc(C(=O)Nc2cccc3c2CCCC3)cc1OC	MCF10A rereplic inconclusive
C[C@@H]1CC=C[C@@H]2[C@H]1C(=O)N(Cc1ccccc1)[C@H]2c1ccccc1Br	SW480 rereplic inconclusive, KB-V1 cytotox inconclusive, MCF10A rereplic inconclusive, KB-3-1 cytotox inconclusive
COc1cc(NC(=O)c2noc3c2CCC3)c(OC)cc1Cl	PINK1 expr mod 11.2µM
Cc1ccc(-c2csc3nnc(SCC(=O)Nc4cccc(C)n4)n23)cc1	KB-V1 cytotox 7.31µM
CN1CCN(c2nc(-c3ccc(Br)cc3)nnc2-c2ccccc2)CC1	KB-V1 cytotox 25.9µM, MCF10A rereplic inconclusive
C=C[C@@H]1c2cc(C)ccc2N(S(=O)(=O)c2ccc(C)cc2)[C@H](c2ccc(C(C)(F)F)cc2)C1(C#N)C#N	none (no result: SW480 rereplic, PINK1 expr mod, MCF10A rereplic)
CCOc1ccc(CCNC(=O)CCc2c(C)nc3c(-c4ccccc4)c(C)nn3c2C)cc1OCC	none (no result: SW480 rereplic, KB-V1 cytotox, MCF10A rereplic, KB-3-1 cytotox)
COc1cc(OC)cc(C(=O)Nc2ccc(Nc3ccccc3)cc2)c1	none
COc1ccc(/C=C(\C)C(=O)NO)cc1	none (no result: SW480 rereplic, KB-V1 cytotox, MCF10A rereplic, KB-3-1 cytotox)
Cc1cc(N2CCCC(C(=O)Nc3ccc4c(c3)CCC4)C2)n2ncnc2n1 (stereo not drawn)	KB-V1 cytotox 4.6µM, KB-3-1 cytotox inconclusive
Oc1cc2c(cc1O)[C@@H](c1ccccc1)CNCC2	MCF10A rereplic 18.4µM
CCN=C1S/C(=C\c2ccc(-c3cccc(C(=O)O)c3)o2)C(=O)N1CC	SW480 rereplic 5.8µM, MCF10A rereplic inconclusive
CC(=O)N1CCC(N(Cc2ccco2)C(=O)Nc2ccc(Br)cc2F)CC1	none (no result: SW480 rereplic, MCF10A rereplic)
CCCCCC(=O)N[C@@H](c1ccccc1)[C@@H](O)C(=O)O[C@H]1C[C@@]2(O)[C@@H](OC(=O)c3ccccc3)C3[C@](C)(C(=O)[C@H](OC(C)=O)C(=C1C)C2(C)C)[C@@H](O)C[C@H]1OC[C@@]31OC(C)=O (stereo partly drawn)	SW480 rereplic 0.18µM, KB-V1 cytotox inconclusive, MCF10A rereplic inconclusive, KB-3-1 cytotox 0.21µM
O=C1NC[C@@H](CCCCN2CCN(CCc3ccccc3)C(=O)C2=O)N(CCC2CCCCC2)C1=O	none (no result: SW480 rereplic, MCF10A rereplic)
COCc1cc(C)nc2sc(C(=O)Nc3ccccc3Br)c(N)c12	SW480 rereplic 1.84µM, MCF10A rereplic inconclusive
Cc1ccc(S(=O)(=O)c2nc(Nc3ccccc3N3CCOCC3)sc2Cl)cc1	KB-V1 cytotox 10.3µM
O=C(NCc1nnc(SCC(=O)N2CCCc3ccccc32)n1-c1ccccc1)c1cccc2ccccc12	KB-V1 cytotox 16.4µM, KB-3-1 cytotox inconclusive
CC1(C)CCCN(Cc2c(O)ccc3c(=O)c(-c4nc5ccccc5s4)c(N)oc23)C1	KB-V1 cytotox inconclusive, MCF10A rereplic 23µM, KB-3-1 cytotox inconclusive
Cc1cccc(Cn2c(=O)n(Cc3ccc4c(c3)OCO4)c(=O)c3oc4ccccc4c32)c1	none (no result: SW480 rereplic, KB-V1 cytotox, MCF10A rereplic, KB-3-1 cytotox)
Cc1cc(NC(=O)c2ccco2)cc(-c2nc3cc(Cl)ccc3o2)c1O	none (no result: SW480 rereplic, MCF10A rereplic)
COc1cc(/C=N/O)cc(Br)c1OCC(=O)NCc1ccccc1	KB-V1 cytotox 16.4µM
CCn1cc(C2=NC(c3ccccc3)CO2)c2ccccc21 (stereo not drawn)	KB-V1 cytotox inconclusive, MCF10A rereplic inconclusive, KB-3-1 cytotox 8.2µM
O=C(NCCCCO)c1c(-c2ccccc2)oc2c1C(OCCCCCO)CCC2 (stereo not drawn)	none (no result: SW480 rereplic, MCF10A rereplic)
COc1ccc(/C=C2\N=C(C(C)(C)C)OC2=O)c(OC)c1	MCF10A rereplic 23.1µM
c1ccc2c(c1)OCC(CNc1ncnc3sccc13)O2 (stereo not drawn)	KB-V1 cytotox inconclusive, KB-3-1 cytotox 1.64µM
O=c1cc(N2CCCCC2)c(-c2ccccc2)nn1Cc1ccccc1Cl	MCF10A rereplic inconclusive, KB-3-1 cytotox inconclusive
CC(C)(O)C#Cc1ccc([C@@H]2C[C@H]3CN(c4ccccc4)C(=O)[C@]34CCCN24)s1	SW480 rereplic 8.2µM, MCF10A rereplic inconclusive, KB-3-1 cytotox inconclusive
CCN1CCS/C1=C\C=C\C1=[N+](CC)CCS1	PINK1 expr mod 14µM, MCF10A rereplic inconclusive
CSc1ccc(/C=N/N2CCN(Cc3ccc(C)cc3C)CC2)cc1	none
CCOc1ccc(S(=O)(=O)N2CCOCC2)cc1NC(=O)CSCC(=O)Nc1ccc(C)cc1	none
O=c1c(-c2nc3ccccc3s2)cccn1Cc1ccc(Cl)c(Cl)c1	SW480 rereplic 1.16µM, MCF10A rereplic inconclusive
CCn1c(C)cc(C(=O)COC(=O)c2ccccc2[N+](=O)[O-])c1C	KB-V1 cytotox 25.9µM
CN(C(=O)CSc1nc(-c2ccccc2)no1)c1ccc(F)cc1	none (no result: SW480 rereplic, MCF10A rereplic)
CCN(CC)C(=O)c1[nH]cnc1C(=O)NCC(=O)OCc1ccccc1	none
